The campaign covered roughly 310,000 compounds. About 14,000 (4.5%) showed an effect of 50% or more. Effects have a minus sign here. This is one part of a sample in which strong results are shown more often than they occur.
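Note: peak tail current of the secondary pulse compared with the same well before compound.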

In the experiment the target is human ether-à-go-go-related gene (hERG) potassium channel (human, UniProt Q12809). As to the kind of experiment: primary screen, population patch clamp on CHO cells stably expressing hERG; higher = less effect of the substance.
Chain of human ether-à-go-go-related gene (hERG) potassium channel (Q12809 whole entry, looked up): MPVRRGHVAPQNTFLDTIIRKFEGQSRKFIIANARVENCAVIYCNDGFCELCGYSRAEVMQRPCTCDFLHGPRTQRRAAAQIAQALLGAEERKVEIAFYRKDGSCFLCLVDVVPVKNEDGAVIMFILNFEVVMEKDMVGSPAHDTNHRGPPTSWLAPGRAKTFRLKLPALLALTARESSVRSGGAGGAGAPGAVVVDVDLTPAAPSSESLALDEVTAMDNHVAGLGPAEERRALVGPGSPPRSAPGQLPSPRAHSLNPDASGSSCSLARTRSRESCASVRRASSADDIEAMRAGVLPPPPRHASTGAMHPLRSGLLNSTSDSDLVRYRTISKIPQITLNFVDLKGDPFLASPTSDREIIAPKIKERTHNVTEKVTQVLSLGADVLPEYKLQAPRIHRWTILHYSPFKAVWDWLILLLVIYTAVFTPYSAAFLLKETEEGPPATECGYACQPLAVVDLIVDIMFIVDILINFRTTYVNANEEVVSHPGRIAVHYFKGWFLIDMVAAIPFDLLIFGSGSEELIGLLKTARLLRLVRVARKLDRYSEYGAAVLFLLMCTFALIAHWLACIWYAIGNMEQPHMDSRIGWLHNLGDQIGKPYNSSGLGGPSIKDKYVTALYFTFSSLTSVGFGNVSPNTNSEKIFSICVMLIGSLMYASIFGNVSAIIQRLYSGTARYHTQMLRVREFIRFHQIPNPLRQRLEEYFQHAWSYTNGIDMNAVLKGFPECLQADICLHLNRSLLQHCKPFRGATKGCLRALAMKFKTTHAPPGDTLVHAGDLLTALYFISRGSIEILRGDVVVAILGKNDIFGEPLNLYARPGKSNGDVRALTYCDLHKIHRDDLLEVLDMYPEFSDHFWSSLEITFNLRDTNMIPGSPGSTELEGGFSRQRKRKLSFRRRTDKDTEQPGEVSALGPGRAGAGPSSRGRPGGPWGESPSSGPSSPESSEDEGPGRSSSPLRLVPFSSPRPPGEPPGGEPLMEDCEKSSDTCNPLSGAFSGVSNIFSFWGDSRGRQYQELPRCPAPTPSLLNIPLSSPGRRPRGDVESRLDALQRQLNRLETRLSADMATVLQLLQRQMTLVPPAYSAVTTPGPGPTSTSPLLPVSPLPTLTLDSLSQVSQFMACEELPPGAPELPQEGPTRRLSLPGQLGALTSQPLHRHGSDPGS
As for `Cc1ccc(Cl)cc1N1CCN(C(=O)C2CCN(S(=O)(=O)c3cccnc3)CC2)CC1`, the “hERG current change (%, negative = inhibition) at 10uM” value is reported as -46%.
`O=[N+]([O-])c1ccc(N2CCCCC2)cc1N1CCOCC1`: the “hERG current change (%, negative = inhibition) at 10uM” value amounted to -11.3%.
Then `CC1CN=C(Nc2ccccc2)S1` (stereo not shown), with 7.23%; and `COc1cc(/C=C/C(=O)OCC(=O)NC2CCS(=O)(=O)C2)ccc1OC(F)F` (stereo not shown), with -14%; and `C=CCN(c1ccccc1)S(=O)(=O)c1cc(C(=O)NC2=NCCS2)ccc1Cl`, with 63.3%.
In the case of `O=C(NC1=NCCS1)c1cc2ccccc2o1`, the “hERG current change (%, negative = inhibition) at 10uM” value is on record as -23.8%.
With `CCCn1cnc2cc(NCc3cccc(OC)c3)ccc21` the figure was -67.2%; with `O=C(c1ccccc1)c1c[nH]c2ccccc12`, 14.6%.
With `Cc1ccc(NC(=S)N(CCN2CCOCC2)Cc2cc3cc4c(cc3[nH]c2=O)OCCO4)cc1` the figure was -14.3%.
On to `CCCCCn1c(NCc2ccco2)nc2ccccc21`, for which the “hERG current change (%, negative = inhibition) at 10uM” value is reported as -74.8%.
With `Cc1ccc(S(=O)(=O)N(CC(=O)N2CCC(C)CC2)c2cccc(C)c2)cc1` the figure was -55.1%; with `Nc1ccccc1C(=O)NC1CCCCNC1=O` (stereo not shown), 26.2%; with `CSc1ccccc1C(=O)C1CCCN(Cc2ccn[nH]2)C1` (stereo not shown), -8.34%.
Then `Cc1cccc(CCNC(=O)COc2cc(=O)n(C)c3ccccc23)c1`, with -17.6%.
Regarding `Cc1ccc(/C(N)=N/OC(=O)CSc2ccccc2)cc1`, the “hERG current change (%, negative = inhibition) at 10uM” value is reported as -5.49%.
Take `CC(Nc1nc(N2CCN(S(C)(=O)=O)CC2)nc2ccccc12)c1ccccc1` (stereo not shown): the “hERG current change (%, negative = inhibition) at 10uM” value is reported as -60.9%.
Then `CC(=O)Oc1ccc2c(C)c(CC(=O)N3CCN(C(=O)C4COc5ccccc5O4)CC3)c(=O)oc2c1C` (stereo not shown), with -69.6%; and `C/C(CC(=O)NC1CCCCCC1)=N\NC(=O)c1cnccn1`, with 2.01%.
With `COc1ccc(/C=C(\NC(=O)c2ccc([N+](=O)[O-])cc2)C(=O)NCCN2CCOCC2)cc1` the figure was -70.7%.
With `O=C1Nc2cc(C(=O)NCCCN3CCOCC3)ccc2S/C1=C/c1cccc(Cl)c1` the figure was 9.36%; with `O=C(CN1CCN(S(=O)(=O)c2ccc(F)cc2)CC1)c1ccc(O)c(O)c1`, -34.9%; with `COc1ccc(N2CCN(c3ncnc4scc(-c5ccccc5)c34)CC2)cc1`, 18.6%.
Regarding `Cc1ccc(Nc2nc3ccccc3c(=O)s2)cc1C`, the “hERG current change (%, negative = inhibition) at 10uM” value was 6.94%.
Then `CCOC(=O)C1=C2SCCN2C(=O)C(C#N)C1(C)C` (stereo not shown), with 7.34%; and `COc1cc(C(=S)N2CCOCC2)ccc1O`, with 29.3%; and `COc1cc(SC)ccc1C(=O)N1CCN(c2ccccc2F)CC1`, with -33.8%.
With `CCOC(=O)c1c(CSc2ccc(C)cc2)n(C)c2cc(Br)c(O)c(CN(C)C)c12.Cl.O` the figure was -54.9%.
With `CC(C)(CC(=O)O)CC(=O)N1CCCN(c2nccc(C(F)(F)F)n2)CC1` the figure was 17.8%; with `CCOC(=O)C1C(=O)C=C(c2ccc(C)cc2)CC1c1cccc([N+](=O)[O-])c1` (stereo not shown), -4.88%; with `Cc1ccc(S(=O)(=O)Nc2cc(C(=O)NCCN(C)C)ccc2N2CCCCC2)cc1`, -36.8%.
Consider `CCN1CCN(C(=O)c2nn(-c3ccccc3)c(=O)c3ccccc23)CC1`, for which the “hERG current change (%, negative = inhibition) at 10uM” value was determined as -2.92%.
With `COCC(C)n1c(SCc2ccc(C(=O)OC)o2)nc2ccccc2c1=O` (stereo not shown) the figure was -8.61%; with `CCOC(=O)N1CCN(C(=O)CN(Cc2ccc(Cl)cc2)S(C)(=O)=O)CC1`, -15.5%.
Then `O=C(c1cccc(C(F)(F)F)c1)N1CCN(CCc2ccccc2)CC1`, with -47.8%.
Then `CC(C)NC(=S)N1CCC(Cc2ccccc2)CC1`, with -2.26%; and `O=C(Nc1ccc(-c2nnc3n2CCCCC3)cc1)c1cc2ccccc2o1`, with -71.8%.
For the compound `O=C(NCC(c1cccnc1)N1CCN(c2ccc(F)cc2)CC1)c1ccc(F)cc1` (stereo not shown), the “hERG current change (%, negative = inhibition) at 10uM” value is -47.6%.
As to `CC(C)c1ccc(NC(=O)CSc2nc(=O)n(CCN3CCOCC3)c3c2CCC3)cc1`, the “hERG current change (%, negative = inhibition) at 10uM” value is recorded as -41.5%.
Then `Cc1cccc(NC(=O)CS(=O)(=O)Cc2ccccc2)n1`, with 2.58%; and `C=CCn1c(NCc2ccccc2)nc2ccccc21`, with -26.4%.
With `OCC1(Cc2ccccc2)CCN(Cc2cnn(-c3ccccc3F)c2)CC1` the figure was -41.9%; with `O=C(c1cccs1)N1CCN(c2cc(Cl)ccc2Cl)CC1`, -33.8%; with `COc1cc(NC(=O)c2ccc(COCC(F)(F)F)o2)cc(OC)c1OC`, -16.8%.
